Screening results as filed in PubChem.
D1 agonist – activates the human D1 dopamine receptor. P21728. 360,000 tested, 1% active. HEK293 T-REx D1 cells, calcium flux, agonist mode. activation, % at 2 µM; in the data active = activation above about 30%; note: 0% is about no effect
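Agonism was scored from calcium flux recorded over 180 s (1 read/s) after pintool compound addition, following a 10-cycle baseline. Cells were inducible force-coupled HEK293 TREx D1, plated overnight at 30 C and loaded with no-wash calcium dye.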
D1 antag – blocks dopamine activation of the human D1 receptor. HEK293 TREx D1 cells, calcium flux, dopamine EC80; hits give low values. 360,000 tested, 3.2% active. activity change, negative = inhibition, % at 10 µM; in the data active = activity change below about -30%; note: % is set by controls: 0 for no effect and ±100 for the full control effect
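Allosteric or orthosteric antagonism assessed as attenuation of the calcium response to EC80 dopamine, added 180 s after compound, in induced HEK293 Trex D1 cells loaded with no-wash calcium dye.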
D1 potentiator – enhances dopamine response at the human D1 receptor; AID 504651; P21728; potentiation, % at 10 µM; HEK293 TREx D1 cells, calcium flux, dopamine EC20 potentiation; 360,000 tested, 0.036% active; in the data active = potentiation above about 30%; note: 0% is about no effect
D3 antag – blocks the human D3 dopamine receptor; P35462; D3R cells, DiscoveRx beta-arrestin luminescence, antagonist mode; hits give low values; max response, negative = inhibition, %; 360,000 tested, 2.5% active; in the data active = max response below about -50%; inconclusive = no clear call, values can overlap the other calls; note: % is set by controls: 0 for no effect and ±100 for the full control effect
Target sequence (P35462 whole entry, looked up): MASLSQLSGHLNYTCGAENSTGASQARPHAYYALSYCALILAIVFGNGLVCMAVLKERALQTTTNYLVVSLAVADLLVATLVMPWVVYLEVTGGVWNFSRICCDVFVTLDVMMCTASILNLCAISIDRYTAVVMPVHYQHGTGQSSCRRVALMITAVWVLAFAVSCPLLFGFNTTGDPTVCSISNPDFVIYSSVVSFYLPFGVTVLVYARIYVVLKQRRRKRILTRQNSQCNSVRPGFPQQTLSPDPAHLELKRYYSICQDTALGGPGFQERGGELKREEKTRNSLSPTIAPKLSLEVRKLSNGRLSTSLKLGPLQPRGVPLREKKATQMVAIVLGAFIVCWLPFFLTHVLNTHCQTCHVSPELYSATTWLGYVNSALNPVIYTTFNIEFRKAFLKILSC
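Cells expressing the human receptor were seeded at 1500 cells/well, incubated overnight at 37 degrees C in 5% CO2, then exposed to library compounds with dopamine controls for 90 minutes at 37 degrees C before luminescent detection.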
D3 ag – agonists of human D3 dopamine receptor; P35462; 410,000 tested, 0.58% active; D3R DiscoveRx beta-arrestin cells, luminescence, 90 min; max activation, %; AID 652048; in the data active = max activation above about 30%; note: 0% is about no effect
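Agonist-mode cell screen: cells plated at 1500/well and incubated overnight at 37 °C, then exposed to library compounds for 90 min at 37 °C. Detection reagent was added for 30–60 min at room temperature, and luminescence was read.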
Numbers without * were called inactive; ? = inconclusive; nt = no result given; ! = a repeat was not active. Shown are actives, neighbours in structure and some others; about 6% of the full set was active somewhere.

SMILES	D1 agonist	D1 antag	D1 potentiator	D3 antag	D3 ag
O=P(O)(CCc1ccccn1)CN1CCCCC1	1	-32*	-4	-14	-3
COc1ccc(-c2csc(NCCc3nc4cc(Cl)c(Cl)cc4n3CCCO)n2)cc1	nt	nt	nt	51	-1
Cc1ccccc1NS(=O)(=O)c1nnc(NC(=O)c2ccco2)s1	8	-11	0	nt	-6
CCOc1ccc2nc(N3CCCC(C(=O)Nc4ccc(OC)c(Cl)c4)C3)sc2c1 (centres undefined)	0	3	-5	nt	5
CCOC(=O)c1sc(NC(=O)c2c(C)nn(Cc3ccccc3)c2C)cc1C	3	-45*	-19	22	5
O=c1c2ccccc2sn1-c1cc(S(=O)(=O)N2CCOCC2)ccc1N1CCCC1	90*	4	0	-23	-31
CCc1nn2c(=O)cc(COC(=O)c3ccccc3NC(=O)c3cccs3)nc2s1	0	-8	0	nt	10
CC1=C(C(=O)Nc2ccccc2)C(c2ccco2)C(C#N)=C(SCC(=O)OC(C)C)N1 (centres undefined)	4	-12	-3	32	58*
Cc1ccc(OCCN2CCN(c3nc(NCc4ccco4)c4ccccc4n3)CC2)cc1	7	-33*	-10	-78*	-26
CN(C)CCC(Oc1ccccc1OCc1ccccc1)c1ccccc1 (centres undefined)	nt	nt	nt	?	-16
O=C(Oc1ccccc1)c1cccc(COC(=O)c2cnccn2)c1	15	-59*	-6	11	1
COc1ccc(NC(=O)Cn2nnc(C(=O)NCCc3ccccc3)c2N)cc1	2	-24	-8	-29	-1
O=C(c1ccccc1Cl)N1CCNCC1	1	5	3	-5	7
Cc1ccc(S(=O)(=O)/N=C2\C=C(NS(=O)(=O)c3ccccc3)C(=O)c3ccccc32)cc1	nt	nt	nt	-28	-6
COc1cccc(/C=N/n2c(N)c(S(=O)(=O)c3cccs3)c3nc4ccccc4nc32)c1OC	4	-8	-7	7	-7
COCCn1c(SCC(=O)N2CCCCC2)nc2ccccc2c1=O	3	-28	-4	-27	-14
Cc1ccc(C(=O)NCCN2C3=NC[C@H](Cc4ccc(O)cc4)N3C[C@H]2Cc2ccc(O)cc2)cc1Br	1	-16	-12	?	-53
CCOC(=O)CSc1nc2sc3c(c2c(=O)n1Cc1ccccc1)CC(C)CC3 (centres undefined)	0	10	-1	nt	-13
COc1ccc(NC(=O)Cn2c(=O)n(CCC(=O)NCCc3ccc(OC)c(OC)c3)c(=O)c3ccccc32)cc1Cl	0	11	-1	nt	2
Cc1c(C(=O)NCC2CCCO2)oc2ccccc12 (centres undefined)	0	-31*	nt	9	-3
CCOc1ccc(NC(=O)N(Cc2cn(CC)c3ccccc23)C2CCCCCC2)cc1	30	-16	-1	nt	-14
Cc1cccc(C[C@H](C(=O)O)N2C(=O)c3ccc(C(=O)O)cc3C2=O)c1	2	-32*	-4	nt	nt
CCN1CCN(CCNC(=O)CCc2c(C)c3c(C)nn(-c4ccccc4)c3n(C)c2=O)CC1	2	-46*	-17	-1	2
OCCCN1CCN(CCCOc2ccccc2-c2ccccc2)CC1	4	-19	-2	?	-19
COc1ccccc1NC(=O)c1ccc(NC2=NC3CS(=O)(=O)CC3S2)cc1 (centres undefined)	2	-35*	-13	14	1
SMILES	D1 agonist	D1 antag	D1 potentiator	D3 antag	D3 ag
COc1cccc(Cn2nnc(C(=O)NCc3ccccc3Cl)c2N)c1	13	8	nt	-28	-3
CCC(=O)N1CCc2cc(Br)cc(S(=O)(=O)NCCc3ccc(C)cc3)c21	7	-17	-6	nt	-27
CC(C)(C)C(=O)Nc1ccc2nc(SCC(=O)N3CCc4ccccc43)sc2c1	17	45	4	nt	6
Cn1nnnc1SCCCNCc1cccc(OCc2ccc(F)cc2)c1	150*	-31*	5	nt	-27
N#Cc1sc2nc(-c3cccs3)cc(-c3ccc(Cl)cc3)c2c1N	5	-32*	-8	32	-8
COc1ccc(C(=O)NCCSc2c[nH]c3ccccc23)cc1OC	6	-13	0	nt	-7
COc1ccc2c(C)c(CCC(=O)NCc3ccc(C)cc3)c(=O)oc2c1	-3	1	2	nt	-16
NC(=O)C1CCN(CCC(=O)Nc2ccc3c(c2)CCC3)CC1	0	-18	-1	-18	-2
Cc1cccc(Nc2nnc(SC/C(O)=C(\C#N)c3nc4ccccc4[nH]3)s2)c1C	2	-6	0	53	33*
CCCCn1c(SCC(=O)O)nc2ccccc21	4	1	-1	-80*	-11
O=C(Nc1cccnc1)c1cc(-c2cccs2)on1	1	7	-2	-61*	-23
N#C/C(=C(/O)c1ccccc1F)c1nc2cc(C(F)(F)F)ccc2s1	2	-15	-3	7	0
Oc1ccc(C[C@H]2CNC(=S)N2CC2CCCN2C[C@H](Cc2ccc(O)cc2)N2C[C@H](Cc3ccccc3)N(CC3CCCCC3)C2=S)cc1 (some centres undefined)	nt	nt	nt	-64*	-41
COc1ccc(NC(=O)c2cc3ccccc3cc2O)cc1	7	-6	-2	-61*	-9
COc1cccc(-n2nc(C#N)c(Cl)cc2=O)c1	5	-32*	-3	-87*	-14
O=C(CCN1CCCCC1)c1ccc2c(c1)OCO2	3	-6	-3	-65*	-12
Cc1cc(Cl)ccc1OCC(=O)N(Cc1ccc(N(C)C)cc1)CC1CCCO1 (centres undefined)	1	5	-1	nt	-13
CCc1cccc(NC(=O)CCN2C(=O)c3ccccc3Sc3ncccc32)c1	4	5	3	nt	4
Cc1ccc(NC(=O)c2cc(S(=O)(=O)N3CCc4ccccc43)ccc2F)cc1Cl	-2	-8	2	nt	-2
CCOC(=O)c1cc(C#N)c(SC)nc1C	1	2	0	4	6
COCCN=C1N[C@@H](c2ccc(Br)cc2)C(C(=O)OC)=C(C)N1Cc1ccccc1	34*!	-34*!	-4	14	0
COc1cccc(/C=C/c2nc(C#N)c(N3CCN(C)CC3)o2)c1	2	1	4	nt	-16
Cc1ccc(OCC(=O)Nc2ccc3nc(SCC(=O)Nc4ccc(C)cc4C)sc3c2)cc1	5	-9	0	nt	2
Cc1ccc(C(OCCN(C)C)c2cccc(C(F)(F)F)c2)cc1 (centres undefined)	15	-6	-2	-76*	-11
COc1ccc(OC)c(NC(=O)NCCc2c[nH]c3ccccc23)c1	0	17	-4	6	-4
SMILES	D1 agonist	D1 antag	D1 potentiator	D3 antag	D3 ag
O=C(NCc1ccc(F)cc1)c1cccc2c1C(=O)c1ccc(N3CCOCC3)cc1S2(=O)=O	42*	nt	-2	75	27
OCC[C@H]1C[C@@H](O)[C@H](O)[C@]2(Cc3ccccc3CCO2)O1	1	5	-4	-9	31*
CC(=O)NC(C)(c1ccccc1)c1nc(-c2cncnc2)cs1 (centres undefined)	nt	nt	nt	-60*	-14
Cc1cccc2cc(COC(=O)c3ccccc3)c(=O)[nH]c12	3	4	-3	-51*	-10
COc1ccc(/C(C)=N/N=C2/NC(=O)CC(C(=O)O)S2)cc1F (centres undefined)	1	-31*	-11	6	-11
Cc1ccccc1Nc1nc(N)c(C(=O)c2ccccc2Cl)s1	95*	-48*	-3	nt	8
